This is part of a sample that, as a whole, favours compounds with a hit. Of some 79,000 tested, about 15% had one in any assay. Values without a mark were called inactive. Active and inactive are the calls of the source. No stated cut-off is given here; in the data, active means growth inhibition above about 70%; inactive means the rest.

A short description of this test: NCI Yeast Anticancer Drug Screen. Data for the rad50 strain (AID 155).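 Further: 0% = growth of vehicle-only cultures of the same strain.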 Particulars: S. cerevisiae rad50 strain growth inhibition; at 50.0 µM; stronger effect = higher value. A digest of the protocol: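 Relative growth inhibition (compound vs vehicle) was measured in yeast with a defined repair-gene alteration.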
For `CC1CC[Si](C)(C)CC12C(=O)NC(=O)NC2=O` (centres undefined), the growth inhibition is 6.65%.

Take `Nc1nc(N)c(N)c(N)n1`: the growth inhibition was 3.05%.

With `CCC(=O)c1ccc(N)cc1`, the growth inhibition is 7.95%.

Consider `CNC(Cc1ccccc1)c1cccc(OC)c1O` (centres undefined), for which the growth inhibition is -7.55%.

With `O=C(O)/C=C/C(=O)O.[Ni]`, the growth inhibition is -13.8%.

As for `CCOP(=O)(O)CP(=O)(O)OCC.CCOP(=O)(O)CP(=O)(O)OCC.[Cr]`, the growth inhibition was -61.8%.

`COc1cc2c(cc1O)-c1c(OC)c(O)cc3c1C(C2)N(C)CC3` (centres undefined): the growth inhibition is -20.6%.

Turning to `C/C(=N\N=C(N)N)C(CN(C)C)C(c1ccccc1)c1c(O)c2ccccc2oc1=O` (centres undefined), the growth inhibition was 25.6%.

Regarding `Cc1cc(NC(=O)CCc2ccc(N)cc2)ccc1S(=O)(=O)F`, the growth inhibition was 89.5% (active).

`[Cu].[NH2-].[NH2-].[NH2-].[NH2-]`: the growth inhibition is -21.8%.

On to `CCN(CC)C(=S)Cl`, for which the growth inhibition was -35.4%.

Take `N#CCCc1ccccc1`: the growth inhibition is -2.25%.

Turning to `C=C[CH2][Sn]([CH2]C=C)([CH2]CCC)[CH2]CCC`, the growth inhibition was 99.4% (active).

Turning to `CC1(C)OC2COC(CN=[N+]=[N-])C2O1` (centres undefined), the growth inhibition was 14.4%.

Turning to `C=CC(Cl)OC(=O)C(C)O` (centres undefined), the growth inhibition is 16.5%.

With `CC(CN1NC12CCCC2)N1NC12CCCC2` (centres undefined), the growth inhibition is 0.95%.

Take `[CH3][Hg][O]C(C)=O`: the growth inhibition was 99.5% (active).

Take `COC(=O)C(CCC(=O)O)NC(=O)OCc1ccccc1` (centres undefined): the growth inhibition was 40.5%.

For the molecule `O=C(C/C(=N/O)C(=O)NC1=C(Cl)C(=O)c2ccccc2C1=O)CC(c1ccccc1)c1c(O)c2ccccc2oc1=O` (centres undefined), the growth inhibition was 39.5%.
